Source: PubChem BioAssay AID1159566 (Broad Institute, 2015)
Results with a measured potency or affinity are listed apart. Activity calls are given as the source filed them. No rule for the calls is given here.

assay: Dd2 malaria parasite growth inhibition potency – SYBR Green, dry powder samples, dose response (AID 1159566); conditions: P. falciparum Dd2 growth, SYBR Green fluorescence; series mostly up to 19.5 µM

outcome, inactive:
C[C@@H]1CN([C@H](C)CO)C(=O)c2cccc(NC(=O)c3ccc(-c4nccs4)cc3)c2O[C@H]1CN(C)Cc1ccc(C(F)(F)F)cc1
O=C(NC[C@@H]1CC[C@H]2[C@H](CN2Cc2cc(-c3ccccc3)on2)O1)c1ccc2c(c1)OCO2
COc1cccc(C#Cc2ccc([C@H]3[C@@H](CO)N(C(=O)c4ccccn4)[C@H]3C#N)cc2)c1
Cc1ccccc1-c1ccccc1[C@H]1[C@@H](C#N)N(C(=O)c2ccccc2)[C@@H]1CO
COc1ccc(S(=O)(=O)Nc2ccc3c(c2)CC(=O)N([C@@H](C)CO)C[C@H](C)[C@H](CN(C)S(=O)(=O)c2ccc(OC)cc2)O3)cc1
